# Measurements reported in PubChem BioAssay (NCI).
# The panel holds about 83,000 compounds, 20% with a hit somewhere; the sample as a whole holds those more often.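 Each cell line was grown in a 96-well plate and treated with one concentration of compound for 48 hours. Values below 10 were considered active.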 A number with no mark means an inactive call. Calls of active or inactive are those of the source.
# What was measured:
# Test in all cases: NCI-60 one-dose screen, 48 h (100 = growth as untreated, 0 = no growth, -100 = all killed)
# Settings in all cases: 10 µM unless noted
# NCI/ADR-RES ovarian = system: NCI/ADR-RES ovarian
# T-47D breast = system: T-47D breast
# BT-549 breast = system: BT-549 breast
# MDA-MB-435 melanoma = system: MDA-MB-435 melanoma
# SW-620 colon = system: SW-620 colon
# HCT-116 colon = system: HCT-116 colon
# HCC-2998 colon = system: HCC-2998 colon
# KM12 colon = system: KM12 colon
# MCF7 breast = system: MCF7 breast
SMILES,growth (NCI/ADR-RES ovarian),growth (T-47D breast),growth (BT-549 breast),growth (MDA-MB-435 melanoma),growth (SW-620 colon),growth (HCT-116 colon),growth (HCC-2998 colon),growth (KM12 colon),growth (MCF7 breast)
CC[C@H](C)[C@H](NC(=O)[C@H]1CCCCN1C)C(=O)N(C)[C@H](C[C@@H](OC(C)=O)c1cccc(C(=O)N[C@@H](Cc2ccccc2)C[C@H](C)C(=O)O)n1)C(C)C,15.6%,66.8%,-18.7% (active),-48.8% (active),28.3%,-0.292% (active),17.1%,-6.52% (active),
O=C1OCCC1Br (stereo not given),106%,105%,85.3%,103%,103%,103%,102%,108%,
CCCC[C@H](NC(=O)[C@H]1CCCCN1C)C(=O)N(C)[C@H](C[C@@H](OC(C)=O)c1nc(C(=O)N[C@@H](Cc2ccccc2)C[C@H](C)C(=O)OCC)cs1)C(C)C,4.37% (active),38.6%,-25.6% (active),-6.84% (active),24.6%,,14.5%,13.1%,
Oc1ccc2c3c1OC1[C@@H](O)CC[C@@]4(O)[C@@H](C2)N(CC2CCC2)CC[C@]314 (stereo not given in full),102%,100%,106%,101%,104%,99.2%,,104%,
O=P(N1CC1)(N1CC1)N1CCc2ccccc21,101%,111%,99.4%,111%,101%,94.2%,99.5%,113%,
NC(=O)C(Br)c1ccccc1 (stereo not given),105%,95.3%,77.6%,94.1%,117%,82.8%,96.4%,96.9%,
[Cl][Hg][n]1c(-c2ccco2)nc2ccccc21,98.6%,94.6%,99.2%,95.7%,80.9%,99.7%,116%,97.8%,
Fc1ccc2c(c1)c(-c1nc(-c3c[nH]c4ncccc34)cs1)cn2CCCCN1CCCCC1,-64.1% (active),-68.8% (active),75.7%,-87.2% (active),-73.7% (active),-97.9% (active),-19% (active),-66.9% (active),
COc1cc2c(c(OC)c1OC)-c1ccc([O-])c(=O)cc1[C@@H](NC(C)=O)CC2.COc1cc2c(c(OC)c1OC)-c1ccc([O-])c(=O)cc1[C@@H](NC(C)=O)CC2.[Cu+2],40.4%,41.1%,12.8%,-18.8% (active),19.3%,8.67% (active),-14.9% (active),6.75% (active),
COc1cc(/C=C/[N+](=O)[O-])cc(OC)c1,11.3%,-1.67% (active),-49.7% (active),-46.4% (active),-10.5% (active),-68.3% (active),-79.7% (active),-23.7% (active),
COC(=O)[C@@H](C)C[C@H](Cc1ccccc1)NC(=O)c1csc([C@@H](C[C@H](C(C)C)N(C)C(=O)[C@H](C)NC(=O)[C@H]2CCCCN2C)OC(C)=O)n1,87.6%,41.9%,47.6%,-33% (active),18.4%,,33.8%,22.4%,
O=c1[nH]c2ccc([N+](=O)[O-])cc2c(=O)o1,101%,111%,95.3%,111%,105%,103%,102%,106%,
CC(C)=CC1C(C(=O)OCc2cccc(Oc3ccccc3)c2)C1(C)C (stereo not given),95%,81.5%,100%,91.9%,94.8%,84.8%,94.5%,97.3%,
COc1cc(/C=N/C2=C(C#N)C(c3ccco3)c3c(c4cc(C)ccc4oc3=O)O2)cc(OC)c1OC (stereo not given),96.3%,88.2%,91.1%,26.1%,81.7%,84.9%,109%,81.4%,
Cc1cc(N(CCCl)CCCl)ccc1/C=N\NC(=O)c1ccncc1,80.5%,54.4%,75.1%,89.1%,,78.8%,107%,95.6%,62%
C/C(=C\c1cc(C(F)(F)F)nn1CCNC(=O)OC(C)(C)C)[C@@H]1C[C@@H]2O[C@]2(C)CCC[C@H](C)[C@H](O)[C@@H](C)C(=O)C(C)(C)[C@@H](O)CC(=O)O1,28%,57.8%,73.2%,-27.6% (active),34.7%,23.3%,57.3%,20.3%,
COC(=O)[C@@H](C)C[C@H](Cc1ccccc1)NC(=O)c1nc([C@@H](C[C@H](C(C)C)N(C)C(=O)[C@@H](NC(=O)[C@H]2CCCN2C)C(C)C)OC(C)=O)sc1C,4.35% (active),43.2%,-12.7% (active),-18.4% (active),20.1%,,13.5%,11.9%,
CCCCCCCCCCCCCCCCCC1OC[C@H](COC(=O)O[C@@H](C(=O)O[C@H]2C[C@@]3(O)[C@@H](OC(=O)c4ccccc4)[C@@H]4[C@]5(OC(C)=O)CO[C@@H]5C[C@H](O)[C@@]4(C)C(=O)[C@H](OC(C)=O)C(=C2C)C3(C)C)[C@@H](NC(=O)c2ccccc2)c2ccccc2)O1 (stereo not given in full),103%,50.4%,53.8%,-29.7% (active),46.9%,17.8%,54.1%,26.4%,
Nc1ccc2c(c1)oc1ccccc12,95.1%,97%,97.9%,94.7%,,99.8%,97.6%,106%,83.2%
COc1ccc(/C=C\c2cc(OC)c(OC)c(OC)c2)c(NS(=O)(=O)c2ccc(F)cc2)c1O,2.13% (active),103%,24%,-34.9% (active),21.1%,7.7% (active),14.9%,1.13% (active),
Cc1ccc(Nc2nc3c(s2)C2=CC[C@@H]4[C@H](CC[C@]5(C)C(=O)CC[C@@H]45)[C@@]2(C)CC3)cc1,57.2%,43.8%,24.7%,44.3%,0.485% (active),-25.4% (active),78.2%,34.7%,
CC(C)(C)C(=O)OCOP(=O)(NCc1ccccc1)C1CCCN(O)C1=O (stereo not given),13.5%,23.3%,28%,39.4%,30.1%,7% (active),24.7%,-7.5% (active),
C=C(C)[C@@]12OC3(/C=C/C=C/CCCCC)O[C@@H]1[C@@H]1[C@@H]4O[C@]4(CO)[C@@H](O)[C@]4(O)C(=O)C(C)=C[C@H]4[C@@]1(O3)[C@H](C)[C@H]2OC(=O)c1ccccc1,69.4%,81.7%,83%,,58.9%,49.7%,-3.12% (active),9.5% (active),38.7%
Brc1ccc2c(c1)c(-c1nc(-c3c[nH]c4ncccc34)cs1)cn2CCN1CCCCC1,75.2%,66.2%,89%,,58.4%,51%,38.9%,66.2%,47.1%
C[C@]12CC[C@H]3[C@@H](CC[C@]4(O)C[C@@H](O[C@@H]5O[C@H](CO)[C@@H](O[C@@H]6OC[C@@H](O)[C@H](O)[C@H]6O)[C@H](O)[C@H]5O)CC[C@]34C=O)[C@@]1(O)CC[C@@H]2C1=CC(=O)OC1,-66.3% (active),2.52% (active),5.05% (active),,8.41% (active),5.35% (active),38.8%,16.9%,3.61% (active)
COc1ccc2c(c1)c(-c1nc(-c3cn(C)c4ncccc34)cs1)cn2CCN1CCOCC1,30.6%,20%,54.7%,,55.8%,34.4%,95.6%,22.7%,
COc1ccc(N(CC(=O)NCCC[Te]c2ccccc2)C(=O)CNC(=O)OC(C)(C)C)cc1,1.78% (active),109%,-47.8% (active),,53.1%,-3.11% (active),43.3%,19.3%,8.66% (active)
CCCCCC1(CCBr)C(=O)NC(=O)NC1=O,121%,106%,90.5%,,101%,106%,115%,109%,97.5%
O=C1CN=C(c2ccc(Cl)cc2)c2sccc2N1,109%,95.3%,103%,,110%,101%,116%,103%,96.5%
NC(=O)CNc1ccc([As]=[As]c2ccc(NCC(N)=O)cc2)cc1 (stereo not given),65.6%,33.3%,31.6%,,24.6%,54.7%,79.1%,88.5%,22.9%
